The text below walks through data of PubChem BioAssay.

Values without a mark were called inactive. Active and inactive are the calls of the source. How the calls were made is not given here.

In the first assay the target is L-lactate dehydrogenase (Plasmodium falciparum (isolate CDC / Honduras)) (UniProt Q27743). Nature of the assay: PfLDH activity inhibition – cell lysate, 3D7 strain, counter-screen for P. falciparum growth inhibition project (AID 2304).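 Further: 0% = vehicle and 100% = reference inhibitor.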 Particulars: P. falciparum 3D7 crude extract, LDH APAD/NBT absorbance; at 2 µM; stronger effect = higher value. On the technique in general: Counterscreens check selectivity or assay interference.
Chain of L-lactate dehydrogenase (Plasmodium falciparum (isolate CDC / Honduras)) (Q27743 whole entry, looked up): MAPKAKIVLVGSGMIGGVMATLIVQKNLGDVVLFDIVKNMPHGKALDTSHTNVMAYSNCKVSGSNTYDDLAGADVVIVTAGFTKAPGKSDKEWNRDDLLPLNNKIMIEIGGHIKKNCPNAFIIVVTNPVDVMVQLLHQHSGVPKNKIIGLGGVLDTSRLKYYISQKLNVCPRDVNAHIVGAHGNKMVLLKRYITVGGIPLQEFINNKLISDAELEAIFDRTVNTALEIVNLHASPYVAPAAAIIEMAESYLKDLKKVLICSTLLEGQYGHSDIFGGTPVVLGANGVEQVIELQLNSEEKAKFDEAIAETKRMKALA
With `Cc1nc(N)nc(N)c1OCc1cccc2ccccc12`, the inhibition (usually the drop in the measured response relative to a control, in per cent) is -1%.
Take `CN(C1CCC(NC(=O)/C=C/c2ccccc2)CC1)C1CC2(CCN(C(=O)OC(C)(C)C)CC2)c2ccccc21` (configuration not stated): the inhibition is 5%.
As for `O=C(Oc1ccc(C2CNCCc3c2cc(OC(=O)c2ccc(O)cc2)c(OC(=O)c2ccc(O)cc2)c3Cl)cc1)c1ccc(O)cc1` (configuration not stated), the inhibition is 0%.
Regarding `Nc1ccc2[nH]cc(C3CCN(CCC4CCN(C(=O)/C=C/c5ccc(Cl)c(Cl)c5)CC4)CC3)c2n1`, the inhibition is 0%.
`COc1cc(N(C)Cc2cnc3nc(N)nc(N)c3n2)cc(OC)c1OC`: the inhibition was 1%.
Consider `COc1ccc2ncn(-c3ccc(C(N)=O)c(OCc4ccccc4C(F)(F)F)c3)c2c1`, for which the inhibition is 3%.
With `Oc1ccc(CCNc2nc(NCc3ccccc3-c3cccc(Cl)c3)nc(N3CCNCC3)n2)cc1`, the inhibition was -3%.
Consider `NC1CCCN(Cc2ccc(-c3ccc(-c4nc5ccccc5[nH]4)s3)cc2)C1` (configuration not stated), for which the inhibition is -2%.
Take `CCCc1ccc(NC(=O)c2cccc(CN3CCCN(Cc4cccc(C#N)c4)CC3)c2)cc1`: the inhibition is -4%.
Regarding `CN(C)CCOc1ccc(-c2cc(-c3ccc(Cl)c(O)c3)c(-c3ccncc3)[nH]2)cc1`, the inhibition is 5%.
Take `COc1ccc(CC(=O)Nc2ccc(-c3cccc(-c4nc5c(C)cccc5[nH]4)c3)cc2)cc1O`: the inhibition was 4%.
Regarding `COc1cccc(OC)c1OCCCOc1c(C)nc(N)nc1N`, the inhibition is 0%.
Turning to `c1csc(-c2nc(NCC3CCCO3)ncc2-c2ccsc2)n1` (configuration not stated), the inhibition is 1%.
As to `COc1ccccc1C1CCN(CCN2CCC(NC(=O)c3ccc(-c4ccc(C#N)cc4)cc3)CC2)CC1`, the inhibition is -5%.
In the case of `CCCCCN1CCCC(NS(=O)(=O)c2ccc(C(=O)Nc3cccc(C(F)(F)F)c3)cc2)C1` (configuration not stated), the inhibition was 5%.
In the case of `CCCCc1ccc(-c2c(N)nc(N)nc2CC)cc1`, the inhibition was -1%.
Turning to `Cc1cc2c(/C=C/C(=O)NC3CCC(CCN4CCc5ccc(C#N)cc5CC4)CC3)cccc2[nH]1` (configuration not stated), the inhibition was 1%.
As for `O=C(Nc1ccc(Cl)c(Cl)c1)N1CCC(CNCc2cccc([N+](=O)[O-])c2)CC1`, the inhibition is 2%.
Still for that read-out and setting: as for `CN1CCCc2ccc(NC(=O)Nc3ccc(Cl)c(Cl)c3)cc2C1`, the figure is -2%; as for `Cc1ccc(Cn2ncc(N3C[C@@H](C)N[C@@H](C)C3)c(Cl)c2=O)cc1NC(=O)Nc1ccc(-c2ccccc2)cc1`, -2%.
As to `Cc1cc(NN=Cc2ccc(Cl)cc2)c2ccc(F)cc2n1`, the inhibition is -2%.
Same read-out and setting: as for `CCc1nc(N)nc(N)c1-c1ccc(C(C)(C)C)cc1`, the figure is -7%; as for `Cc1nn(-c2ccnc3cc(Cl)ccc23)c(C)c1C(=O)NCc1cc(Cl)cc(Cl)c1`, -1%; as for `Cc1nc(Nc2ccc(C)c(Cl)c2)c2c(C)noc2n1`, 0%.
The same measure, in the same setting: as for `Cc1onc(-c2ccccc2)c1-c1nc(NC2CCCC(C)C2)no1` (configuration not stated), the figure is -3%.
For the compound `O=C(N[C@H]1CCN(CCc2ccc(O[C@H]3CCNC3)c(Cl)c2)C1)c1ccc(Cl)c(Cl)c1`, the inhibition is 2%.
For `FC(F)(F)COc1c(CCNCCCCNCCc2ccc3ccccc3c2OCC(F)(F)F)ccc2ccccc12`, the inhibition is -3%.

Tested on in a further assay: not listed separately
Briefly: inhibition of 3D7 malaria parasite growth – strain 3D7 (AID 2306).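 Further: 0% = DMSO wells and 100% = chloroquine plus artemisinin control wells.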 The following applies: P. falciparum 3D7 erythrocytic growth, LDH absorbance, 72 h; at 2 µM; stronger effect = higher value.
With `OCCc1ccc(Nc2nccc(-c3nnc4ccccn34)n2)cc1`, the growth inhibition is 93% (active).
As for `COc1ccc(Cn2ccc3c4c(N)nc(N)nc4ccc32)cc1`, the growth inhibition was 101% (active).
With `O=C(NCCSCc1c(F)cccc1Cl)c1cnc2c(c1)nc(-c1cnc(-c3ccccc3)[nH]1)n2CCc1cnc[nH]1`, the growth inhibition is 93% (active).
For `O=C(CSc1nccn1C1CCCC1)Nc1cc(C(F)(F)F)ccc1Cl`, the growth inhibition was 96% (active).
On the same count and under the same terms, as for `OC(CNCc1ccccc1OCc1ccccc1)c1cccc(Br)c1` (configuration not stated), the figure is 100% (active); as for `NC1CCN(Cc2cccc(-c3ccc(-c4nc5ccccc5[nH]4)s3)c2)C1` (configuration not stated), 100% (active); as for `CN1CCN(c2ccc(-c3cc(-c4ccncc4)c(-c4ccc(Cl)c(O)c4)o3)cc2)CC1`, 101% (active).
Regarding `CC(C)C1=C[C@H]2C[C@]3(C4OCCO4)[C@@H]4CC[C@@H](C)[C@H]4C[C@@]2(C(=O)OCC2COCO2)[C@]13C(=O)OC(c1ccccc1)c1ccccc1` (some centres not stated), the growth inhibition was 92% (active).
The same measure, in the same setting: as for `Cc1ccc(CNC(=O)[C@H](CCCN)Nc2nc(Nc3ccccc3)ncc2C)cc1`, the figure is 97% (active); as for `CCn1c(Sc2ccc([N+](=O)[O-])c(C#N)c2)nnc1-c1ccc(Cl)cc1`, 93% (active); as for `Cc1cccc(NC(=O)Nc2cccc(-c3ccc(-c4nc5ccc(C(F)(F)F)cc5[nH]4)cc3)c2)c1`, 101% (active).
As to `CN1CCCC(CN2CCN(Cc3cccc(-c4ccc(-c5nc6ccc(F)cc6[nH]5)cc4)c3)CC2)C1` (configuration not stated), the growth inhibition is 101% (active).
As for `CN1CCC(N2CCN(CCOc3cc(NC(=O)/C=C/c4ccccc4Cl)ccc3Br)CC2)CC1`, the growth inhibition was 101% (active).
Turning to `Cc1nc(N)nc(N)c1OCc1cccc2ccccc12`, the growth inhibition is 96% (active).
As for `CN(C1CCC(NC(=O)/C=C/c2ccccc2)CC1)C1CC2(CCN(C(=O)OC(C)(C)C)CC2)c2ccccc21` (configuration not stated), the growth inhibition is 95% (active).
As for `O=C(Oc1ccc(C2CNCCc3c2cc(OC(=O)c2ccc(O)cc2)c(OC(=O)c2ccc(O)cc2)c3Cl)cc1)c1ccc(O)cc1` (configuration not stated), the growth inhibition is 90% (active).
`Nc1ccc2[nH]cc(C3CCN(CCC4CCN(C(=O)/C=C/c5ccc(Cl)c(Cl)c5)CC4)CC3)c2n1`: the growth inhibition is 100% (active).
Turning to `COc1cc(N(C)Cc2cnc3nc(N)nc(N)c3n2)cc(OC)c1OC`, the growth inhibition is 95% (active).
As to `COc1ccc2ncn(-c3ccc(C(N)=O)c(OCc4ccccc4C(F)(F)F)c3)c2c1`, the growth inhibition was 98% (active).
For the compound `Oc1ccc(CCNc2nc(NCc3ccccc3-c3cccc(Cl)c3)nc(N3CCNCC3)n2)cc1`, the growth inhibition was 84% (active).
Consider `NC1CCCN(Cc2ccc(-c3ccc(-c4nc5ccccc5[nH]4)s3)cc2)C1` (configuration not stated), for which the growth inhibition was 102% (active).
`CCCc1ccc(NC(=O)c2cccc(CN3CCCN(Cc4cccc(C#N)c4)CC3)c2)cc1`: the growth inhibition was 85% (active).
`CN(C)CCOc1ccc(-c2cc(-c3ccc(Cl)c(O)c3)c(-c3ccncc3)[nH]2)cc1`: the growth inhibition is 98% (active).
Turning to `COc1ccc(CC(=O)Nc2ccc(-c3cccc(-c4nc5c(C)cccc5[nH]4)c3)cc2)cc1O`, the growth inhibition was 96% (active).
As for `COc1cccc(OC)c1OCCCOc1c(C)nc(N)nc1N`, the growth inhibition was 97% (active).
Same read-out and setting: as for `c1csc(-c2nc(NCC3CCCO3)ncc2-c2ccsc2)n1` (configuration not stated), the figure is 89% (active); as for `COc1ccccc1C1CCN(CCN2CCC(NC(=O)c3ccc(-c4ccc(C#N)cc4)cc3)CC2)CC1`, 99% (active).
For `CCCCCN1CCCC(NS(=O)(=O)c2ccc(C(=O)Nc3cccc(C(F)(F)F)c3)cc2)C1` (configuration not stated), the growth inhibition was 97% (active).
Turning to `CCCCc1ccc(-c2c(N)nc(N)nc2CC)cc1`, the growth inhibition is 95% (active).
Consider `Cc1cc2c(/C=C/C(=O)NC3CCC(CCN4CCc5ccc(C#N)cc5CC4)CC3)cccc2[nH]1` (configuration not stated), for which the growth inhibition was 95% (active).
For the compound `O=C(Nc1ccc(Cl)c(Cl)c1)N1CCC(CNCc2cccc([N+](=O)[O-])c2)CC1`, the growth inhibition was 98% (active).
Turning to `CN1CCCc2ccc(NC(=O)Nc3ccc(Cl)c(Cl)c3)cc2C1`, the growth inhibition was 89% (active).
As to `Cc1ccc(Cn2ncc(N3C[C@@H](C)N[C@@H](C)C3)c(Cl)c2=O)cc1NC(=O)Nc1ccc(-c2ccccc2)cc1`, the growth inhibition was 100% (active).
Consider `Cc1cc(NN=Cc2ccc(Cl)cc2)c2ccc(F)cc2n1`, for which the growth inhibition is 100% (active).
Turning to `CCc1nc(N)nc(N)c1-c1ccc(C(C)(C)C)cc1`, the growth inhibition was 94% (active).
`Cc1nn(-c2ccnc3cc(Cl)ccc23)c(C)c1C(=O)NCc1cc(Cl)cc(Cl)c1`: the growth inhibition is 97% (active).
On to `Cc1nc(Nc2ccc(C)c(Cl)c2)c2c(C)noc2n1`, for which the growth inhibition was 94% (active).
Take `Cc1onc(-c2ccccc2)c1-c1nc(NC2CCCC(C)C2)no1` (configuration not stated): the growth inhibition was 101% (active).
As to `O=C(N[C@H]1CCN(CCc2ccc(O[C@H]3CCNC3)c(Cl)c2)C1)c1ccc(Cl)c(Cl)c1`, the growth inhibition was 101% (active).
For the compound `FC(F)(F)COc1c(CCNCCCCNCCc2ccc3ccccc3c2OCC(F)(F)F)ccc2ccccc12`, the growth inhibition was 101% (active).
